system: DRIVER-selected RNA biosensor (aptazyme) pool; assay: maximum fold change of ribozyme cleavage across biosensor pool versus no-compound control; higher = stronger biosensor response (ligand inhibits cleavage); settings: 10 µM
In short: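 Fold change of cleavage, the ratio of cleaved:uncleaved read fractions versus a no-compound condition corrected with reference sequences, is given as the maximum over all biosensors. It was measured by CleaveSeq on a pool of 1,730 array-resynthesized ribozyme biosensors transcribed by T7 with 9 mM rNTPs for 15–30 min at 37°C in the presence of one compound at 10 µM final, added from a 10x DMSO stock. After reverse transcription at 50°C, cleaved and uncleaved products were PCR-barcoded and counted by Illumina sequencing.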

Compound | maximum fold change
COCCN1C(=O)c2[nH]nc(-c3ccccc3O)c2C1c1ccccc1 (configuration not stated) | 3.01
Cc1c(CNC(C)CCc2ccccc2)c(C(=O)O)c(C)n1Cc1cccc(Cl)c1 (configuration not stated) | 4.02
COc1ccc(/C=C2N=C(c3ccc(Cl)c(Cl)c3)OC2=O)cc1 | 2.84
COc1ccc(OC)c(C2C3=C(CC(C)(C)CC3=O)OC3=C2C(=O)CC(C)(C)C3)c1 | 2.36
Cc1ccc2[nH]c(=O)c3cc(C(=O)NCCCN(C)Cc4ccccc4)sc3c2c1 | 7.38
Cc1ccc(-c2noc(CCC(=O)NCCN3CCOCC3)n2)cc1 | 3.61
COc1ccc(/C=C/C(=O)Nc2nc3ccc(S(C)(=O)=O)cc3s2)cc1Br | 3.76
CCOC(=O)c1cnc2c(C)cc(Cl)cc2c1NCCCO | 9.37
Cc1cc(C)c(Cn2c(C)c(CNCc3cccc(Cl)c3)c(C(=O)O)c2C)c(C)c1 | 1.74
COc1ccc(-c2nn(C)c3sc(C(=O)N4CCC(C#N)CC4)cc23)cc1OC | 7.42
Cc1ccc(CNC(=O)c2cc3c(=O)oc4ccccc4c3s2)o1 | 3.09
C=CCNC(=O)c1c(C)c(C(=O)OCC)n(C)c1C | 2.81
CCNC(=S)N1CCN=C1Nc1nc(C)cc(C)n1 | 2.17
N#C/C(=Cc1c(Oc2ccccc2Cl)nc2n(c1=O)cccc2)/c1nc2c([nH]1)cccc2 | 7.4
O=C1Nc2cc(C(=O)N3CCN(c4ccco4)CC3)ccc2N/C1=C\C(=O)c1ccc(Cl)cc1 | 5.38
CCOc1ccc2c(c1)[N+](C)=C(/C=C/c1ccc(C(=O)OC)cc1)C2(C)C | 2.67
N=C1/C(=C\c2ccc(Br)cc2)C(=O)N=C2SC(N3CCOCC3)=NN12 | 2.79

From the supplement of paper PMC9477273
